Counter-ions that a name gives are not always drawn. ± gives the standard deviation of the averaged measurements.
tested on: Toxoplasma gondii RH (in HFF); assay: parasite growth relative to the screen mean (all compounds = 100%); higher = less inhibition of parasite growth; conditions: 5 µM; 72 h; oxygen 21 %
Summary of the method: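 Library compounds, held as 10 mM DMSO stocks, were pinned to 5 µM final onto confluent human foreskin fibroblasts in 96-well plates. The cells were infected within 2 h with RH β-Gal–GFP Toxoplasma (MOI 1:5), grown 72 h at 21% O2, and assayed for parasite number by CPRG β-Gal using in-plate standard curves. Growth is reported relative to the screen mean, in which all compounds = 100%, averaged over two screens, and CellTiter-Blue checked uninfected host-cell viability.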

Row | Compound | parasite growth [%]
1 | Cc1[nH]c(/C=C2\C(=O)Nc3ccc(S(=O)(=O)Cc4c(Cl)cccc4Cl)cc32)c(C)c1C(=O)N1CCC[C@@H]1CN1CCCC1 | < 0
2 | CN1CCN(C2=Cc3ccccc3Oc3ccc(Cl)cc32)CC1 | 31.7 ± 7.6
3 | CCOC(=O)N1CCC(=C2c3ccc(Cl)cc3CCc3cccnc32)CC1 [Loratidine] | 112 ± 4.8
4 | CN(Cc1cnc2nc(N)nc(N)c2n1)c1ccc(C(=O)N[C@@H](CCC(=O)O)C(=O)O)cc1 [Methotrexate] | 161 ± 27
5 | Cc1cc(/C(=C/Nc2ccc(Cl)cc2)C(=O)Nc2ccc(Cl)cc2)on1 | 139 ± 40
6 | COC(=O)[C@H]1[C@H]2C[C@H]3c4[nH]c5ccccc5c4CCN3C[C@H]2CC[C@@H]1O [Rauwolscine hydrochloride] | 167 ± 41
7 | Cc1cc(C)c(S(=O)(=O)Nc2ccccc2C(F)(F)F)c(C)c1 | 145 ± 10
8 | COc1cc2c(CCNC(C)=O)c[nH]c2cc1Cl [6-Chloromelatonin] | 131 ± 24
9 | Cc1ccc(C(=O)Cn2c3c(sc2=N)CCCC3)cc1 [Pifithrin- α hydrobromide] | 130 ± 1.9
10 | O=[N+]([O-])c1cccc2cn[nH]c12 [7-Nitroindazole] | 124.7 ± 0.72
11 | O=C1c2ccccc2CCC1CNCCc1ccc(O)cc1 (centres undefined) [HEAT hydrochloride] | 68.1 ± 13
12 | Cc1ccc(NC2=CC(=O)c3sc(C)nc3C2=O)cc1 [Ryuvidine] | < 0
13 | O=C1OC(OC(=O)c2cccnc2Nc2cccc(C(F)(F)F)c2)c2ccccc21 (centres undefined) [Talniflumate] | 113 ± 28
14 | COc1ccc(-c2nc(C(=O)N3CCN(C)CC3)sc2-c2ccc(OC)cc2)cc1 | 112 ± 21
15 | NS(=O)(=O)C#Cc1ccccc1 [Pifithrin->m] | 123 ± 13
16 | COc1cc(COc2cc(N)c(Cl)cc2C(=O)CCC2CCN(CCNS(C)(=O)=O)CC2)cc(OC)c1 | 28.1 ± 16
17 | COC(=O)c1sccc1S(=O)(=O)Nc1ccc(Nc2ccccc2)cc1OC | 64 ± 25
18 | CCC(C)(C)C(=O)O[C@H]1C[C@@H](C)C=C2C=C[C@H](C)[C@H](CC[C@@H]3C[C@@H](O)CC(=O)O3)[C@H]21 [Simvastatin] | 110 ± 18
19 | CC1(C)C(=O)NC2=C1C(=O)C(=O)c1ccccc12 | < 0
20 | COc1cc(N)c(Cl)cc1C(=O)NC1CCN(CCCOc2ccc(F)cc2)CC1OC (centres undefined) [Cisapride] | 20.8 ± 7.1

Row | Compound | parasite growth [%]
21 | O=c1cc(N2CCNCC2)oc2c(-c3ccccc3)cccc12 | 150 ± 30
22 | CCc1c2c(nc3ccc(OC(=O)N4CCC(N5CCCCC5)CC4)cc13)-c1cc3c(c(=O)n1C2)COC(=O)[C@]3(O)CC | 59.8 ± 11
23 | CCOC(=O)[C@@H](C)Oc1cccc2c(=O)n(CC(=O)Nc3ccc4c(c3)OCCO4)ccc12 | 118 ± 12
24 | CC1=Nc2ccc(Cl)cc2S(=O)(=O)N1 [Diazoxide] | 77.6 ± 16
25 | Cc1ccc2c(c1)c1c3n2CCNC3CCC1 (centres undefined) [Pirlindole mesylate] | 152 ± 16
26 | COc1ccccc1C1(O)CCN(CCCn2c3ccccc3c3ccccc32)CC1 [NNC 05-2090 hydrochloride] | < 0
27 | Cc1nc2c(OCc3ccccc3)cccn2c1CC#N | 153 ± 7.3
28 | O=C(C=Cc1ccccc1)NC(NC(=S)Nc1ccc(Cl)cc1)C(Cl)(Cl)Cl (centres undefined) | 34.8 ± 9.4
29 | Cc1nc2sccn2c(=O)c1CCN1CCC(=C(c2ccccc2)c2ccc(F)cc2)CC1 | 106 ± 24
30 | Cc1cc(C)c(S(=O)(=O)Nc2cccc(C(F)(F)F)c2)c(C)c1 | 169 ± 30
31 | c1cc2c(cc1C1CCCCC1)c1c3n2CCNC3CCC1 (centres undefined) [Tetrindole mesylate] | 13.2 ± 2.2
32 | CN(CCOc1ccc(-c2ccc3c(c2)OCO3)cc1C(C)(C)C)CC(=O)O | 110 ± 38
33 | O=C1CC2(CCCC2)CC(=O)N1CCNCC1COc2ccccc2O1 (centres undefined) | 152 ± 13
34 | CC(=O)NCCc1c(Cc2ccccc2)[nH]c2ccccc12 [Luzindole] | 75.1 ± 29
35 | CC(Oc1ccc(O)cc1)(P(=O)(O)O)P(=O)(O)O | 101 ± 21
36 | Cc1cccc(C)c1OCC(C)N (centres undefined) [Mexiletine hydrochloride] | 141.59 ± 0.025
37 | OC[C@H]1NC[C@@H](O)[C@@H](O)[C@@H]1O [1-Deoxymannojirimycin hydrochloride] | 141 ± 9.1
38 | Fc1ccc([C@@H]2CCNC[C@H]2COc2ccc3c(c2)OCO3)cc1 [Paroxetine maleate] | 39.5 ± 4
39 | CNCCCC12CCC(c3ccccc31)c1ccccc12 [Maprotiline hydrochloride] | 54.1 ± 17

— the supplement of paper PMC4894684
